“And” between values parts separate entries of the source, which are not always exact repeats. Equal values may be shown once. Hit rate of the full screen: of about 190,000 compounds, about 6,900 (3.6%) were called active. Shown is part of a subset that was picked to be rich in actives. A number with no mark means an inactive call. No stated cut-off is given here; in the data, active means inhibition above about 50%; inactive means the rest.
Target: Huntingtin (Homo sapiens) (UniProt P42858)
Test: mutant huntingtin-calmodulin interaction inhibitors – biochemical, AlphaScreen, primary screen (AID 1671202);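 on inhibition: 0% = both proteins with DMSO and 100% = one protein alone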
Conditions: AlphaScreen His-mHTT/GST-CaM binding, luminescence; at 15 µM, active compounds read high

Chain of Huntingtin (Homo sapiens) (P42858 whole entry, looked up, stated change not applied): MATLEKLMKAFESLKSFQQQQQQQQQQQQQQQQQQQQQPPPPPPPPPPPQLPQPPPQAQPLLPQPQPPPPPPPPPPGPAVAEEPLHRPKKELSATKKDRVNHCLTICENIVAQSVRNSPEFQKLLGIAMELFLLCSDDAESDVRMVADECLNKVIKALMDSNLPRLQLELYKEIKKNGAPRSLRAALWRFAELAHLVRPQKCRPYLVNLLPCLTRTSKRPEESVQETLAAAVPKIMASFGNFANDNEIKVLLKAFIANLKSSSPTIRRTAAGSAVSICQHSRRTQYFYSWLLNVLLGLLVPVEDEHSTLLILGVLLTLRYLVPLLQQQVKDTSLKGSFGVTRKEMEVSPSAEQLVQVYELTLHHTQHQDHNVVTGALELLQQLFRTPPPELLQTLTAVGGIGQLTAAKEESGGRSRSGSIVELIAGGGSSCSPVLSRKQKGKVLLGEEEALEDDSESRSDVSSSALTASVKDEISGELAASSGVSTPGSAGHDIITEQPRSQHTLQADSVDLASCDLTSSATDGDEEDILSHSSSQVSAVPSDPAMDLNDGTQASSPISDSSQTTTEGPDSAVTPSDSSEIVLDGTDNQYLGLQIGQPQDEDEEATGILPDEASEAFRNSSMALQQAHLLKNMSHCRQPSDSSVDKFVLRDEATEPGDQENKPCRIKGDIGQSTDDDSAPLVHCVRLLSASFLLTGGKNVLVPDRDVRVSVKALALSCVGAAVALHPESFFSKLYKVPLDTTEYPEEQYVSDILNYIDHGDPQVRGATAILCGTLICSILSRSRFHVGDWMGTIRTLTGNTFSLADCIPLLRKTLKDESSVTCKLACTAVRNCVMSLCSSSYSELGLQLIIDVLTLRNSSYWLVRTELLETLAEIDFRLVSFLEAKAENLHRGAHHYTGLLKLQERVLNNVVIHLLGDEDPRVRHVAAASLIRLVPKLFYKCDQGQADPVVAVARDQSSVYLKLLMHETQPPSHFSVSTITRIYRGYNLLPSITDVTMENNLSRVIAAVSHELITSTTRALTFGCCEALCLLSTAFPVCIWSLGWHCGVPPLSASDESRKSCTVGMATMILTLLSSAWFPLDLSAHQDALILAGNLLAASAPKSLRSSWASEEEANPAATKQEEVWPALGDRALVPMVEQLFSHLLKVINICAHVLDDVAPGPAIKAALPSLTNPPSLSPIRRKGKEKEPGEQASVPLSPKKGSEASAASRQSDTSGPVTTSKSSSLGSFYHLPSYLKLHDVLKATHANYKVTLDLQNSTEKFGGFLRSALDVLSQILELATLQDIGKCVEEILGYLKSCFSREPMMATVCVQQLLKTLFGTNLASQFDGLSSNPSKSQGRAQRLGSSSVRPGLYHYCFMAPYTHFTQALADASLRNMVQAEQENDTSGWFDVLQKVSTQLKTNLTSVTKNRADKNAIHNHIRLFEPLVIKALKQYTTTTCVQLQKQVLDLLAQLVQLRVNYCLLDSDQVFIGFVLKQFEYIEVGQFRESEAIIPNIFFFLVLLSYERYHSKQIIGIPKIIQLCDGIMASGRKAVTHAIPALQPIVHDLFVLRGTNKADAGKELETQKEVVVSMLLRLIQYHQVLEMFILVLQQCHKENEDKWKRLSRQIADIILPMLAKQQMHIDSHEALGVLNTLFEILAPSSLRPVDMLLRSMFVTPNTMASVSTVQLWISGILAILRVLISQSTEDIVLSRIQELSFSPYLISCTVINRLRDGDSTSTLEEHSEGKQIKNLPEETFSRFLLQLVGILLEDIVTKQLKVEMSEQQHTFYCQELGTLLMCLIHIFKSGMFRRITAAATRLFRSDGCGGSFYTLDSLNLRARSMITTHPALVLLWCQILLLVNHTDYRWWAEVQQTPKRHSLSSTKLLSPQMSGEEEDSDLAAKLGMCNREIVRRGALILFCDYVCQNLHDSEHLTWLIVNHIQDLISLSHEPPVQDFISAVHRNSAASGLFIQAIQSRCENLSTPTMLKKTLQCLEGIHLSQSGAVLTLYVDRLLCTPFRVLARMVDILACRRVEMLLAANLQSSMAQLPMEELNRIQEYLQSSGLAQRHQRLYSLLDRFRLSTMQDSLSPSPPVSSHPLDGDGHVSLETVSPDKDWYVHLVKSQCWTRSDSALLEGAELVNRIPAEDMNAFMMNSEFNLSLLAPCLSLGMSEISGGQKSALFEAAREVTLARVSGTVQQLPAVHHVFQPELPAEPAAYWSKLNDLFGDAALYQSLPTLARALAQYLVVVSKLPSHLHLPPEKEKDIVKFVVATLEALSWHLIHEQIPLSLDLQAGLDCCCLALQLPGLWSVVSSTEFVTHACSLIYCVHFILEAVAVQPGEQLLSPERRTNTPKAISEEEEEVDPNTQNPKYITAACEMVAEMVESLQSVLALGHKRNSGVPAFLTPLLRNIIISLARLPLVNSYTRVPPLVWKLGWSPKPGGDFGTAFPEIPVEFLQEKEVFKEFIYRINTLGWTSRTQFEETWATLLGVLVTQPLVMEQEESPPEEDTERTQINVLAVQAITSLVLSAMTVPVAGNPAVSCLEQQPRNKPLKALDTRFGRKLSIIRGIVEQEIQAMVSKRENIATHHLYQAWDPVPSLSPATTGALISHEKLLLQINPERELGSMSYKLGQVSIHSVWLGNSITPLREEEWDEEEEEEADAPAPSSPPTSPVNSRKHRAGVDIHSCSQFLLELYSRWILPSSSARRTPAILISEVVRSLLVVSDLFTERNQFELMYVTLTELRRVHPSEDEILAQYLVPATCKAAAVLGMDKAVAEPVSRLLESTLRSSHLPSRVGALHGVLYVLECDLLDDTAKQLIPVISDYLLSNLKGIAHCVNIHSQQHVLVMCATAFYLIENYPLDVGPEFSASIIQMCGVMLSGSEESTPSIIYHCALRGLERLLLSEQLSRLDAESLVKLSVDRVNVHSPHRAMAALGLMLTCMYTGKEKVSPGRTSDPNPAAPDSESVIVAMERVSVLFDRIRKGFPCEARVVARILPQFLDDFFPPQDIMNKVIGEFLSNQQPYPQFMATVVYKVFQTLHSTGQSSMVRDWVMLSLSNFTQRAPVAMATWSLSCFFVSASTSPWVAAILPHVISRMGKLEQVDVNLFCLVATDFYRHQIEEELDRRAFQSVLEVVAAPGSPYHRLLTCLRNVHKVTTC

Structure (SMILES) | inhibition
Cc1cccc(N=C/C=C/c2ccc([N+](=O)[O-])cc2)c1 | 72% (active)
COc1ccc(C(=O)N2CCCC(c3ccnc(Nc4ccccc4)n3)C2)cc1 (centres undefined) | 69.4% (active)
COc1ccc(-c2nc(COc3cc(C)ccc3F)no2)cc1 | -32.4%
Cc1ccc(C2NC(=O)c3c(sc4c3CCCC4)N2)cc1 (centres undefined) | 5%
COc1ccc(-c2cc3nc4c(c(=O)n3[nH]2)CCN(C(=O)c2ccccc2C)C4)cc1 | 65.3% (active)
CCc1ccc(OCC(O)CN2CCN(c3ccc(F)cc3)CC2)cc1 (centres undefined) | 15.9%
CCCNC(=O)Cc1cn(C)c2ncccc12 | -16.2%
O=[N+]([O-])C(=C1SCCS1)C(=C(Cl)Cl)N1CCCC1 | 62% (active)
CCCn1cc2c3c(cccc31)CN(C(=O)Nc1cc(OC)c(OC)c(OC)c1)CC2 | 2.35%
COc1ccc(N2C(=O)C3CCCN3C2c2cc(OC)c(OC)cc2OC)cc1 (centres undefined) | -4.26%
COc1ccc(C2=NN3C(C2)c2ccccc2OC3c2cccc([N+](=O)[O-])c2)cc1 (centres undefined) | 10%
O=C(c1ccco1)N1CCN(c2ccc([N+](=O)[O-])cc2)CC1 | 0.2%
COc1cccc(C=C2Oc3c(ccc(O)c3CN(C)Cc3ccccc3)C2=O)c1OC | 93.1% (active)
COc1cc(C(=O)N2CCC(Cc3ccccc3)CC2)c([N+](=O)[O-])cc1OC | 54.1% (active)
Cc1nn2cc(-n3cc([N+](=O)[O-])cn3)cnc2c1[N+](=O)[O-] | -2.97%
CCN(Cc1ccccc1)C(=O)c1ccccc1Cl | -7.8%
O=C(c1cccs1)N1C[C@H](n2cc(C3CC3)nn2)[C@@H](O)C[C@@H]1c1ccccc1 | 4.1%
CCS(=O)(=O)NCC1CCC(C(=O)Nc2ccccc2C)CC1 (centres undefined) | -10.6%
Cc1ccc(OCC(O)CN2CCCC2)cc1C (centres undefined) | 1.8%
COCCCNC(=O)c1c(NC(=O)c2ccccc2Cl)sc2c1CCCC2 | -17.4%
Cc1ccc(CNC(=O)C2CC(=O)N(C3CCCCC3)C2)cc1 (centres undefined) | 2.18%
N#Cc1c(-c2ccco2)cc(C2CC2)nc1SCc1ccccc1 | -5%
CC(C)C[C@@H]1COc2cc(N3CCC[C@@H]3CO)ccc2S(=O)(=O)N1 | -7.7%
CCC(NC(=O)c1ncn[nH]1)c1ccccc1 (centres undefined) | 89.5% (active)

Structure (SMILES) | inhibition
O=C(NCCc1ccccc1)c1ccc(I)cc1 | -3%
Cc1ccc2c(c1)C(=O)NC1(CCN(C(=O)C3CCC3)CC1)N2 | 3.5%
CSCCC(NS(=O)(=O)c1cccs1)C(=O)O (centres undefined) | -3.2%
COc1cccc(N2CCN(C(=O)c3ccc(Cl)cc3Cl)C(C)C2=O)c1 (centres undefined) | 3.4%
COc1ccccc1NC(=O)N1CCC2(CC1)NC(=O)c1cc(F)ccc1N2C | -0.74%
Cn1cccc1C(=O)N1CCc2nc3cc(-c4ccccc4)[nH]n3c(=O)c2C1 | 25.2%
O=C(CSc1nnc(NC(=O)c2ccccc2F)s1)Nc1ccc(Br)cc1 | 1.2%
COc1ccc(C2=NN3COc4ccc(Br)cc4C3C2)cc1 (centres undefined) | 34%
COc1ccc(-c2c(C)cc3oc(=O)cc(-c4ccccc4)c3c2C)cc1F | -2.4%
COc1ccc(S(=O)(=O)NCCC2CCN(C(=O)c3ccccc3)CC2)cc1OC | 30.3%
COc1ccc(C2CC(c3cccs3)=NN2c2ccccc2)cc1 (centres undefined) | -183%
CN(C)c1ccc(/C=C/CN2CCN(c3ccccc3F)CC2)cc1 | 72.5% (active)
Cc1ccc(N2CC(c3nnc(NC(=O)CCc4ccccc4)o3)CC2=O)cc1 (centres undefined) | 0.32%
CSc1ccc(Oc2cccc3c2S(=O)(=O)N([C@H](C)c2ccccc2)C[C@@H](COCc2ccccc2)O3)cc1C | -4.7%
CCOc1cccc(CN2CCc3nc(Nc4ccc(OC)cc4)ncc3C2)c1 | -0.89%
COc1cc2c(cc1OC)C(C(=O)O)C(c1cccc([N+](=O)[O-])c1)N(C)C2=O (centres undefined) | 0%
COc1ccc(C2CC(C(F)(F)F)n3ncc(C(=O)NC45CC6CC(CC(C6)C4)C5)c3N2)cc1 (centres undefined) | 6%
CCOc1cc(/C=C2\NC(=O)NC2=O)cc(Cl)c1OC(C)C | 14%
O=C(NCc1cccs1)C1CCN(c2nccn3nc(-c4ccccc4)cc23)CC1 | 18.6%
Cc1ccc2[nH]c3c(c2c1)CCCC3O (centres undefined) | 19.3%
CC(C)C[C@@H](COCc1ccc(Cl)cc1)N1CCN(C(=O)c2ccc(Cl)cc2Cl)CCC1=O | 86% (active)
CC(C)CC(=O)N1CCc2ccccc2C1 | -9.1%
CCOc1ccc(NS(=O)(=O)c2ccc(Cl)cc2)cc1 | -13%
Cn1cccc1/C=N/NC(=O)CCCCCCC(=O)N/N=C/c1cccn1C | inactive

Structure (SMILES) | inhibition
CCOc1ccc2c(=O)c(Oc3ccccc3)coc2c1 | -2.3%
Oc1ccc(Cl)cc1C1CC(c2ccccc2)=NC2(CCNCC2)N1 (centres undefined) | 7.96%
C#CCOc1ccc(/C=C2\NC(=O)N(CC(=O)Nc3cccc(C)c3)C2=O)cc1OC | 3%
Cc1noc(C)c1S(=O)(=O)N1CCC(CC(=O)N2CCN(C(=O)C3CC3)CC2)CC1 | 5.24%
Cc1ccc(C(=O)N2CCC(CCNS(=O)(=O)Cc3ccccc3)CC2)cc1 | 44.2%
Cc1[nH]c(=O)[nH]c(=O)c1S(=O)(=O)Nc1ccccn1 | -4%
Cc1cccc(C(=O)NCCC2CCN(C(=O)Nc3cccc(Cl)c3)CC2)c1 | -18.9%
O=C(NCc1nnc2n1CCCC2)c1ccc2c(c1)OCO2 | -5.87%
O=C(Nc1cc(F)ccc1F)C(c1ccccc1)n1cccc1 (centres undefined) | 42.3%
CC(=O)c1ccc(OCC(O)CN2CCN(c3ccccc3)CC2)cc1 (centres undefined) | 9.71%
CC1=NN(c2ccc(Cl)cc2Cl)C(=O)/C1=C/c1ccc(Cl)cc1 | 27%
CC(C)c1c(C2CCN(C(=O)c3cccc(F)c3)CC2)noc1N | -1.9%
Cc1cc(OCC(=O)Nc2ccc(Cl)cn2)ccc1Cl | -7%
Cc1cccc(-n2nc3c(c2NC(=O)c2ccc(Br)o2)CSC3)c1C | 24%
CCC(Sc1nc2n[nH]c(C)c2c(=N)n1-c1ccc(OC)cc1)C(=O)Nc1ccccc1OC (centres undefined) | 30%
N#Cc1ccc(C(=O)NCc2[nH]nc3ccccc23)cc1 | 64.3% (active)
O=C(CN1C(=O)S/C(=C\c2ccccc2)C1=O)Nc1ccccc1Cl | -5%
COc1ccc(OC)c(C=C2Oc3c(ccc(O)c3CN3CCCCC3C)C2=O)c1 (centres undefined) | -1.3%
COC1=C(N2CCOCC2)C(=O)c2ccccc2C1=O | -2.9%
N#CC1=C2C=CC(O)=CC2OC=C1N (centres undefined) | 55.1% (active)
Cc1ccccc1-c1noc(C2CCCN2C(=O)Nc2ccccc2Cl)n1 (centres undefined) | -25.4%
COc1cccc(C=C2Oc3cc(OCC(=O)NN)ccc3C2=O)c1OC | 4.1%
COCCCN1COc2ccc3c(=O)c(Oc4ccc(OC)cc4)coc3c2C1 | -5.5% and 3.6%
COC(=O)c1ccc(Oc2coc3c4c(ccc3c2=O)OCN(c2ccc(OC)cc2OC)C4)cc1 | 54.7% (active)

Structure (SMILES) | inhibition
O=c1c(Cl)c(N2CCCC2)cnn1-c1ccccc1 | -0.3%
CCN(CCCNC(=O)C1CC(=O)N(C2CCCCCCC2)C1)c1cccc(C)c1 (centres undefined) | 53% (active)
CC(C)NC(=O)c1ccc(C(=O)NC(C)C)nc1 | 0.9%
Cc1ccc(N2C(=O)CSC2c2ccccc2[N+](=O)[O-])cc1Cl (centres undefined) | 16%
COc1cc(N)ccc1NS(=O)(=O)c1ccc(C)cc1 | 10.8%
CCn1cc2c3c(cccc31)CN(C(=O)Nc1ccc(C)cc1C)CC2 | 26.9%
O=C(Nc1cccs1)N1CCN(c2ccc(-c3ccco3)nn2)CC1 | 52% (active)
Cc1oc2c(Cl)c(Cl)c(O)cc2c1[N+](=O)[O-] | 32%
Cc1nc2c(C(=O)NC3CCCC3)cnn2c(C)c1Cc1cccc(Cl)c1 | 79% (active)
Cc1ccccc1-n1nc2c(c1NC(=O)C1CC1)CSC2 | 60% (active)
COc1cc(OC)c2c(C)cc(=O)oc2c1C(CCN1CCCCC1)c1ccc(N(C)C)cc1 (centres undefined) | 78.3% (active)
CC1CC(=O)Nc2c1c(NC(=O)c1ccc3c(c1)OCO3)nn2C (centres undefined) | -9.4%
COc1ccc(-c2c(C)cc3oc(=O)cc(-c4ccccc4)c3c2C)cc1OC | -2.2%
COc1ccc(-c2cc(C(F)(F)F)n3nc(C(=O)N4CCC(C)CC4)cc3n2)cc1OC | 4%
Cc1cccc(-n2nnc(C(=O)NCCN3CCCC3)c2N)c1 | 2%
COc1ccccc1N1CCN(C(=O)CSCc2ccccc2C)CC1 | 66.4% (active)
COc1ccc(/C=C2\SC(=O)N(CN3CCOCC3)C2=O)cc1 | -4%
COc1cccc2cc(C(=O)NCCn3ccnc3C)oc12 | -8.3%
CCOc1ccc(C(=O)Nc2ccccc2I)cc1[N+](=O)[O-] | 4.6%
O=C(CSc1cccc2cccnc12)Nc1ccc(Br)cc1 | 3.8%
CCN1CCN(c2ncc3c(n2)CCN(Cc2ccccc2Cl)C3)CC1 | 39%
Cc1cccc(N2CCC(C(=O)NCc3ccccc3F)C2=O)c1C (centres undefined) | -0.6%
